According to PubChem BioAssay AID1259324 (C. David Weaver Laboratory, Vanderbilt University, 2017):
Hit rate of the full screen: of about 34,000 compounds, fewer than 10 were called active.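 The calls were made as follows: active = primary screen hit, no activity in plain HEK293 cells, and in GIRK2-only cells above 5% efficacy rising with concentration; inactive = the rest, including fluorescent compounds.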 Not all results are given here.

Target: G protein-activated inward rectifier potassium channel 2 (Homo sapiens) (UniProt P48051)
Test: activators of NPY4-receptor-primed GIRK2 channels, summary, cell-based, HEK293, thallium flux (AID 1259324)
Conditions: HEK293 GIRK2/NPY4 cells, thallium flux fluorescence

Chain of G protein-activated inward rectifier potassium channel 2 (Homo sapiens) (P48051 whole entry, looked up): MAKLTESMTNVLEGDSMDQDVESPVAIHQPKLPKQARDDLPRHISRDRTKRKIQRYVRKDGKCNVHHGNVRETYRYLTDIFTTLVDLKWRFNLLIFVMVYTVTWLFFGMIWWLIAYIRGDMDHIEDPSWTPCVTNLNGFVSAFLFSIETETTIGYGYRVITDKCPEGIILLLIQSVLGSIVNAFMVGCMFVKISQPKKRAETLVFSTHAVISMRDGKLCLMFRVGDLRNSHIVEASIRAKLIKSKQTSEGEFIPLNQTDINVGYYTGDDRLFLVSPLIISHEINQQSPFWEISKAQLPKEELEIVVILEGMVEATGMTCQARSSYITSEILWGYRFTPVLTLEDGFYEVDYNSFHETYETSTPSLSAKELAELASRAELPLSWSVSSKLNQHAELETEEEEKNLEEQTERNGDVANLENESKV

outcome, inactive:
COc1ccc(NC(=O)c2ccc(C(F)(F)F)cc2)cc1N1CCCC1=O
O=C(NC1CC(=O)N(C2CC2)C1)c1ccc(-n2cccc2)cc1 (stereo not given)
O=C(c1cccc(Cl)c1)N1CCOC(c2ccc(C(F)(F)F)cc2)C1 (stereo not given)
CC1CCN(C(=O)CN2CCN(c3nccn3-c3cccc(Cl)c3)CC2)CC1
COc1cccc(C(=O)NNC(=O)c2ccc(=O)n(Cc3ccccc3)c2)c1OC
O=C(NCCCO)C(=O)Nc1ccc2c(c1)OCCO2
O=C(CSc1nc2ccsc2c(=O)n1CCc1ccccc1)Nc1ccccc1F
COCCNc1oc2c(c1-c1ccc([N+](=O)[O-])cc1)c(=O)oc1ccc(C)cc12
O=C(CN1CCOCC1)Nc1ccccc1-c1nc2ccccc2[nH]c1=O
O=S1(=O)CCC(n2nc(-c3ccco3)cc2NS(=O)(=O)c2cccc(Cl)c2)C1 (stereo not given)
CC(C)(C)OC(=O)C1=NN(c2ccc(Cl)cc2)c2ncccc2S1(=O)=O
CCn1nnc2c(NCc3ccccc3OC)ncnc21
Cc1ccc(C(CNC(=O)C(=O)NCc2ccccc2)N2CCOCC2)cc1 (stereo not given)
CS(=O)(=O)N1CCN(CCNC(=O)c2ccc([N+](=O)[O-])o2)CC1
O=C(NCc1cccs1)C(=O)NCC1CCN(C(=O)/C=C/c2ccco2)CC1
O=C(NCc1cccs1)C(=O)NCC1CCCO1 (stereo not given)
COc1ccc(OC)c(CNC(=O)c2snc(-c3cccc(F)c3)c2N)c1
COc1ccc(CCNC(=O)COc2ccccc2Br)cc1OC
COc1cc(C)c(C)cc1S(=O)(=O)N1CCN(c2ccc(-c3cccnc3)nn2)CC1
COc1ccc(S(=O)(=O)CCCC(=O)Nc2nc(-c3ccc([N+](=O)[O-])cc3)cs2)cc1
Cc1nc(NCCNC(=O)Nc2ccccc2)cc(-n2cccn2)n1
CCN1CCc2nc(-c3ccccc3)n(CC(=O)Nc3cc(OC)cc(OC)c3)c(=O)c2C1
O=C(NCCC1=CCCCC1)C(=O)Nc1cccc(N2CCCCC2=O)c1
O=C(CN1CC(c2nc(-c3ccsc3)no2)C1)NCCc1ccccc1
Cc1nn(-c2nc(C)c(C)c(=O)[nH]2)c(C)c1CCC(=O)Nc1ccc(C(F)(F)F)cc1
O=C(Cc1ccc(NS(=O)(=O)C2CC2)cc1)NCC(F)(F)F
O=C(Cc1csc(-n2cccc2)n1)Nc1nc2ccccc2s1
Cc1cccc(NC(=O)N2CCN(c3ccc4nnc(C5CC5)n4n3)CC2)c1C
CCOc1ccc2nc(NC(=O)Cn3cnc(C(C)C)cc3=O)sc2c1
Cc1ccc(-n2ccnc2N2CCN(C(=O)c3ccccc3)CC2)cc1
CS(=O)(=O)N1CCC(C(=O)Nc2nc3ccc(F)cc3s2)CC1
Cc1nc(-c2cccc(NC(=O)Cc3c(C)[nH]c(=O)[nH]c3=O)c2)cs1
COc1cc(COCC2CCN(C(=O)/C=C/c3ccccc3Cl)CC2)cc(OC)c1
O=C(c1ccc([N+](=O)[O-])o1)N1CCN(Cc2nnnn2-c2ccc(F)c(F)c2)CC1
CC(C)(C)CN(C(=O)c1ccco1)c1ccncc1
COc1ccccc1CNC(=O)C1CN(C(C)=O)C1
Cc1ccccc1C(=O)NCCNC(=O)c1ccc(NC(=O)C(C)C)cc1
O=C(Nc1cccs1)N1CCN(c2ccc(-c3ccco3)nn2)CC1
CC(C)CCn1nc2ccc(S(=O)(=O)N3CCOCC3)cn2c1=O
Cn1nnc2c(N3CCN(C(=O)NCCOc4ccccc4)CC3)ncnc21
COc1ccc(NC(=O)C(=O)NCCC(c2ccccc2)c2ccccc2)c(OC)c1
Cc1ccc(Nc2ccc(NC(=O)/C=C/c3ccccc3)cc2)nn1
CCOc1cccc2sc(N(CCN3CCOCC3)C(=O)c3ccco3)nc12
COc1ccc(C=O)cc1Cn1c(=O)n(CCCCC(=O)NCC(C)C)c(=O)c2ccccc21
COc1cc(OC)cc(-n2c(-c3ccco3)nc3nc4ccccc4nc32)c1
Cc1ccc2nc(C3CC(=O)N(c4ccccc4)C3)[nH]c2c1 (stereo not given)
COc1ccc(CCNC(=O)Cn2nc(-c3ccc(Cl)cc3)ccc2=O)cc1
O=C(NN1CCOCC1)c1ccc(N2CCC(Cc3ccccc3)CC2)nn1
CS(=O)(=O)N1CCCCC1C(=O)Nc1nc(-c2ccccn2)cs1 (stereo not given)
O=C(NCCCN1CCOC(c2ccccc2)C1)c1cc2ccccc2oc1=O (stereo not given)
COc1ccc(NC(=O)NCC(C)(O)C2CC2)cc1OC (stereo not given)
CSc1cccc(NC(=O)NCCNc2cc(-n3cccn3)ncn2)c1
CSc1ccccc1CN1CCC(CNC(=O)c2ccc(S(=O)(=O)N(C)C)cc2)CC1
COc1ccc(N2C(=O)CN(CCC3=CCCCC3)C3CS(=O)(=O)CC32)cc1Cl (stereo not given)
COc1cc(NC(=O)CSC2=NC3(CCCC3)N=C2c2ccccc2)cc(OC)c1
Cc1ccc(N2CC(C(=O)NCC3CCN(S(=O)(=O)C4CC4)CC3)CC2=O)cc1C (stereo not given)
Cc1cc(-c2nnc(NC(=O)C(c3ccccc3)c3ccccc3)o2)nn1C
CCOC(=O)CNC(=O)C1COCC(=O)N1Cc1ccccc1 (stereo not given)
COc1ccc(CCNC(=O)CCc2sc(C)nc2-c2cccs2)cc1
O=S(=O)(N1CCCCCC1)N1CCN(c2ccccc2F)CC1
CCOC(=O)c1cn[nH]c1S(=O)(=O)NCc1ccccn1
CSc1cccc(-n2nnc(C(=O)OCc3nc(-c4ccccc4)oc3C)c2C)c1
CN(C)C(CNC(=O)C(C)(C)C)c1ccccc1Cl (stereo not given)
CC(C)CCn1nc2ccc(S(=O)(=O)N3CCCCC3)cn2c1=O
COc1ccc(NC(=O)Cn2cc(-c3ccccc3)c(N(C)C)n2)cc1OC
Cc1cc(NC(=O)C(=O)c2c(C)[nH]c3ccccc23)n(-c2nc(-c3cccs3)cs2)n1
COc1ccc(NC(=O)c2ccccc2SC)cc1N1CCCCC1=O
Cc1cc(-c2nnc(NC(=O)c3ccc(S(=O)(=O)N4CCCC4)cc3)o2)n(C)n1
COC(=O)c1ccc(OC)cc1CN1C(=O)N(c2cc(F)ccc2F)S(=O)(=O)c2ccccc21
Cc1ccc(Nc2ccc(NC(=O)c3ccc(Br)o3)cc2)nn1
Cc1csc(NC(=O)CSc2nc(=O)n(N3CCN(C)CC3)c3c2CCC3)n1
Cc1nnc(CNC(=O)C(C)n2nnc3ccccc3c2=O)o1 (stereo not given)
O=C(NCCN1CCOCC1)C(=O)NCC(F)(F)F
CC(=O)N1CCN(S(=O)(=O)c2ccc(C(=O)NCc3cccnc3)cc2)CC1
COc1cc(C(=O)Nc2ccc3c(c2)N(C(=O)C2CC2)CCC3)cc(OC)c1OC
CC(Sc1ccnc2c1c(=O)n(C)c(=O)n2C)C(=O)O (stereo not given)
Cn1nc(NC(=O)C(C)(C)Oc2ccc(Cl)cc2)c2c1NC(=O)CC2c1ccco1 (stereo not given)
CS(=O)(=O)c1ccc(NC(=O)c2ccc(Cl)c(S(=O)(=O)N3CCOCC3)c2)cc1
CCOC(=O)Nc1nc(CC(=O)Nc2ccc(OC)cc2)cs1
O=C(NCc1ccc(Cl)cc1)C(=O)NCC1CCN(C(=O)c2cccnc2)CC1
Cc1cc(S(=O)(=O)NCC(O)c2ccc(C(F)(F)F)cc2)ccc1F (stereo not given)
Cc1ccc(Oc2ccc(N(C)C(=O)c3cccc(F)c3)cc2)nn1
CCOc1ccc(-c2cc(=O)n(CCCC(=O)Nc3cc(C)ns3)cn2)cc1
Cc1noc(C)c1S(=O)(=O)N1CCN(Cc2nc(-c3ccco3)cs2)CC1
CC1CCN(c2oc(-c3ccc(S(=O)(=O)N(C)Cc4ccccc4)cc3)nc2C#N)CC1
O=C(NCC1CCN(S(=O)(=O)C2CC2)CC1)c1ccccn1
CCOC(=O)C(CC)Sc1ccnc2c1c(=O)n(C)c(=O)n2C (stereo not given)
CN1CCN(C(CNC(=O)C(=O)NCc2ccc(Cl)cc2)c2cccn2C)CC1 (stereo not given)
CCN1CCc2nc(-c3ccccc3)n(CC(=O)Nc3cccc(Cl)c3C)c(=O)c2C1
CC(C)C(=O)N1CCCc2ccc(NC(=O)C(=O)NCCCc3ccccc3)cc21
CCOc1ccc(NS(=O)(=O)c2cccc(OC)c2)cc1
COc1cc(S(=O)(=O)N2CCN(CCO)CC2)ccc1Cl
O=C(N1CCC(c2cccs2)CC1)C1(c2ccc(F)cc2)CC1
CS(=O)(=O)N1CCN(Cc2nnnn2-c2ccc(F)cc2)CC1
CCn1c(SCC(=O)N(C)c2ccccc2)nnc1-c1cn(C)nc1OC
O=C(NCCN1CCC(c2cccs2)CC1)C(=O)Nc1ccc2c(c1)OCO2
CCCNC(=O)C(=O)Nc1c2c(nn1C(C)(C)C)CSC2
O=C(Nc1ccc(Cl)cc1)N1CCC2(CC1)NC(=O)N(CCOc1ccccc1)C2=O
O=C(CCn1ccc(=O)[nH]c1=O)N1CCN(c2ccc(-c3ccccn3)nn2)CC1
Cn1cnc2cc(OC(=O)c3ccc(=O)[nH]n3)ccc21
O=C(Cc1ccc2c(c1)OCO2)Nc1nnc(-c2ccc(Br)s2)o1
CC1(C)Cc2cccc(OCCCS(=O)(=O)N3CCCCC3)c2O1
O=C(Cn1cnc(-c2cccs2)cc1=O)NCCOc1ccc(F)cc1
COC(=O)c1ccc(-c2csc(NC(=O)CS(=O)(=O)Cc3ccccc3)n2)cc1
Cc1cccc(C(=O)Nc2cc(-c3ccco3)nn2-c2nc(C)cc(=O)[nH]2)c1
